Measurements as given in PubChem BioAssay AID463173 (ICCB-Longwood Screening Facility, Harvard Medical School, 2010).
The whole screen tested about 52,000 compounds, of which about 4,300 (8.3%) were called active. No stated cut-off is given here; in the data, active means survival mostly below about 52% (no sharp cut-off); inactive means mostly above about 56%. The full list was thinned out, with actives kept by preference.

System: DeltatarO mutant
Test: growth inhibition of S. aureus wild type versus tarO mutant, primary screen, teichoic acid synthesis inhibitors, RN4220, OD600 (AID 463173)
Settings: OD600, 18 h, hits give low values, screened at 18.75 µg/mL (by protocol)

Structure (SMILES) | survival
COc1ccc(OC)c(/C=N/c2ncn[nH]2)c1 | 101% (inactive)
O=C1NC(c2ccccc2)/C(=C(\O)c2ccccc2)C1=O (configuration not stated) | 70% (inactive)
CCOc1ccc(CNC(=O)c2cnc3sc(N4CCC(C)CC4)nn3c2=O)cc1OC | 74% (inactive)
O=C(NCCc1ccccc1)C(=O)Nc1cccc(Br)c1 | 68% (inactive)
COc1ccc(-c2nnc(SCCOc3ccccc3C)o2)cc1OC | 64% (inactive)
Cc1ccccc1NC(=O)Nc1cccs1 | 94% (inactive)
O=C1CC(c2ccccc2)Cc2[nH]c(=O)c(-c3nc(-c4ccc(Cl)cc4)cs3)cc21 (configuration not stated) | 72% (inactive)
Cc1ccc(NC(=O)C2CCC(CNS(=O)(=O)c3ccc4c(c3)C(C)(C)C(=O)N4C)CC2)cc1 (configuration not stated) | 67% (active)
Cc1noc(-c2ccc(NCc3ccccc3)c([N+](=O)[O-])c2)n1 | 66% (inactive)
CC(C)CNCC(=O)N(C1CCCCC1)C1CCCCC1 | 116% (inactive)
O=c1[nH]c2ccc(S(=O)(=O)NC3CCCCC3)cc2[nH]1 | 62% (active)
COc1ccc(C2=CC(c3ccc(F)cc3)n3ncc(C(=O)Nc4ccc(C)cc4)c3N2)cc1 (configuration not stated) | 106% (inactive)
Cc1cccc(C)c1NC(=O)CCCn1c(=O)c2cccn2c2ccccc21 | 55% (inactive)
CCc1ccc(S(=O)(=O)Nc2cc3c(C(=O)OCc4ccccc4)c(C)oc3c3ccccc23)cc1 | 60% (inactive)
Cc1ccc(-n2nc(C)c(C(=O)NCCCN3CCN(c4cccc(Cl)c4)CC3)c2-n2cccc2)cc1 | 0% (active)
CC(=O)c1ccc(NC(=O)c2cc3c(=O)oc4ccc(C)cc4c3s2)cc1 | 106% (inactive)
COc1ccccc1NC(=O)c1ccc(-c2nc(COc3ccc(C)cc3)c(C)o2)cc1 | 83% (inactive)
CCOC(=O)c1ccc2ncc(C(=O)OCC)c(NCCc3ccc(OC)c(OC)c3)c2c1 | 53% (inactive)
COc1ccccc1-c1cc(C(=O)Nc2sc3c(c2C#N)CCCC3)no1 | 130% (inactive)

Structure (SMILES) | survival
CN(c1ccccc1)S(=O)(=O)c1nnc(NC(=O)c2ccccc2)s1 | 32% (active)
CCOC(=O)/C(C#N)=C\c1ccc(-c2cccc(C(F)(F)F)c2)o1 | 84% (inactive)
c1ccc(Cn2nnnc2C(c2cccs2)N(Cc2cccnc2)Cc2ccco2)cc1 (configuration not stated) | 64% (inactive)
CCc1ccc(NC(=O)CSc2ccc(-c3cccs3)nn2)cc1 | 72% (inactive)
Cc1cccc(OCC(=O)Nc2ccc3oc(-c4ccccc4F)nc3c2)c1 | 57% (inactive)
Cc1ccc(Nc2c(-c3c[nH]c4ccccc34)nc3ccccn23)cc1 | 114% (inactive)
COc1ccc(C2c3c(-c4ccccc4O)n[nH]c3C(=O)N2CCc2ccccc2)cc1 (configuration not stated) | 21% (active)
O=C(Nc1ccc2nc(SCC(=O)N3CCOCC3)sc2c1)c1ccc(Br)cc1 | 83% (inactive)
Nc1nnc(SCc2ccccc2)s1 | 49% (active)
CCN(CC)S(=O)(=O)c1ccc2oc(C(=O)N(C)Cc3ccccc3)c(C)c2c1 | 40% (active)
COc1ccc(CCNC(=O)CCn2c(=O)c3cccn3c3ccc(F)cc32)c(OC)c1OC | 39% (active)
O=C(NCc1cccc(Br)c1)C1CCN(C(=O)c2sccc2-n2cccc2)CC1 | 66% (inactive)
CN(C)CCCNc1nc(-c2ccc(Cl)cc2)cs1 | 132% (inactive)
Cc1ccc(NC(=O)N2CCN(c3ccc(Cl)c(Cl)c3)CC2)cc1 | 102% (inactive)
Cc1cc(C(=O)NCc2ccc(C(=O)O)o2)c(C)o1 | 58% (active)
CCOC(=O)C1CCCN(C(=O)Cn2ncc3c4ccccc4n(C)c3c2=O)C1 (configuration not stated) | 121% (inactive)
COc1ccc(OC)c(C2C(C(N)=O)=C(C)Nc3nc(-c4cccc(Cl)c4)nn32)c1 (configuration not stated) | 113% (inactive)
Cc1nc2ccn(Cc3cccs3)c(=O)c2cc1C(=O)Nc1ccccc1 | 84% (inactive)
CSc1nnc(COc2ccc(Br)cc2)n1Cc1ccccc1 | 97% (inactive)

Structure (SMILES) | survival
O=C(/C=C/c1ccco1)Nc1ccc(-c2cc3ccccc3oc2=O)cc1 | 50% (inactive)
CC1=C(C(=O)Nc2ccccc2C)C(c2ccc[nH]2)n2ncnc2N1 (configuration not stated) | 102% (inactive)
Cc1ccccc1NC(=O)C(C)Sc1nnc(-c2ccccc2O)o1 (configuration not stated) | 69% (inactive)
CCOC(=O)C1CCCN(S(=O)(=O)c2ccc3c(c2)CCCN3C(C)=O)C1 (configuration not stated) | 80% (inactive)
O=C(O)c1cc(-c2ccccc2)on1 | 100% (inactive)
COc1ccc(N2CCN(C(=O)C(CC(C)C)NS(=O)(=O)c3ccc4nc(C)sc4c3)CC2)cc1 (configuration not stated) | 77% (inactive)
N#Cc1cccc(NC(=O)CCNS(=O)(=O)c2ccc3c(c2)CCN3C(=O)C2CC2)c1 | 82% (inactive)
CCOC(=O)c1cc2c(=O)n3ccccc3nc2n(CC(C)C)c1=NC(=O)c1c(-c2c(F)cccc2Cl)noc1C | 165% (inactive)
COc1ccc(C(=O)c2cnc3ccc(C)cc3c2S(=O)(=O)c2ccccc2)cc1 | 69% (inactive)
CC(C)CCNC(=O)[C@@H](c1ccccc1)N1Cc2ccccc2C1=O | 12% (active)
CCCCOc1ccc(CN2C(=O)C(=O)c3cc(Br)cc(C)c32)cc1OC | 49% (inactive)
COc1ccc(CNC(=O)C(=O)NCC(c2ccc3c(c2)OCO3)N2CCOCC2)cc1 (configuration not stated) | 99% (inactive)
COc1ccc(NC(=O)c2ccc3c(SCC(=O)O)c4c(nc3c2)CCCC4)c(OC)c1 | 55% (inactive)
COc1ccc(CNC(=O)c2ccc3c(c2)CCN3S(=O)(=O)c2ccccc2)cc1 | 36% (active)
Cc1ccc(C(=O)CSc2nc3cc(C(=O)NC4CCCC4)ccc3c(=O)n2CC2CCCO2)cc1 (configuration not stated) | 101% (inactive)
Cc1ccc2nc(Nc3ccc(Br)cc3)nc(-c3ccccc3)c2c1 | 35% (active)
O=C(c1ccccc1)N1CCC(O)(c2cccnc2)CC1 | 70% (inactive)
CCN(C(=O)c1nn(-c2ccc(OC)c(Cl)c2)c(=O)c2c1c1ccccc1n2C)c1cccc(C(F)(F)F)c1 | 75% (inactive)
Cc1nn(-c2ccccc2)c(OC(=O)c2ccc(Cl)cc2)c1S(=O)(=O)c1ccccc1 | 79% (inactive)
